High-throughput results (PubChem)
In the library only some 2.8% were active in any assay of this set; here they are far more common.
IP6K1 inhibitor = inhibitors of human IP6K1. IP6K1 kinase, ADP-Glo luminescence, 2 h; active compounds read low. AID 1645851. Q92551. activity change, % (series mostly up to about 58 µM). hit rate 0.81% among 140,000; in the data active = activity change below about -25%; note: % is set by controls: 0 for no effect and ±100 for the full control effect
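ADP-Glo luminescence measures ADP made by human IP6K1 during a 2 h RT reaction with ATP/IP6 (mix at 1.3 mM/130 uM); top library doses 57.5 and 19.1 uM final.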
KDM5B inh = blocks human KDM5B histone demethylase activity; Q9UGL1; KDM5B demethylase, FDH-coupled NADH fluorescence (FDH is formaldehyde dehydrogenase); Potency, µM (top dose mostly 57.7 µM), actives largely listed as inhibitors; hit rate 2.6% among 220,000; AID 1347165; note: potency is the fitted concentration of half-maximal effect; 0% is about no effect; nearly all actives have a fitted effect of over 70% in size
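KDM5BΔAP (200 nM final) in 50 mM HEPES pH 7.5, 0.01% Tween-20 was preincubated 10 min at RT with compound over a concentration range. Substrate mix (H3K4me3 12.5 µM, α-KG 25 µM, Fe²⁺, ascorbate, NAD⁺, FDH) was added, and NADH fluorescence change over 30 min gave dose-response curves.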
SNCA viab count = cell viability loss counter-screen. AID 1671193. HEK-293-SNCA-luc viability, GF-AFC fluorescence, 24 h. hit rate 0.12% among 150,000. Potency, µM (series often up to 57.1 µM), without a hit: top-dose activity change, negative = cytotoxicity, most hits filed as cytotoxic;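 note: potency is the fitted concentration of half-maximal effect; 0% = DMSO-treated cells and -100% = medium-only wells without cells; nearly all actives have a fitted effect of over 30% in size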
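HEK-293-SNCA-luc cells (1500/well) plated 24 h, then exposed 24 h to a dilution series; GF-AFC added 30 min at 37C, fluorescence 405/540 nm; normalised to medium-only and DMSO wells, Hill fit.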
SNCA expr inh = reduces expression of the alpha-synuclein gene. Potency, µM (highest dose often 57.2 µM), inactives show top-dose activity change, negative = inhibition, most hits filed as inhibitors. HEK-293 SNCA-luciferase knock-in, luminescence, 24 h. hit rate 0.17% among 140,000. AID 1671194;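 note: potency is the fitted concentration of half-maximal effect; plate controls were DMSO cells for no effect and cell-free wells for full effect; nearly all actives have a fitted effect of over 45% in size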
IP6K1 conf = human IP6K1 inhibition, confirmatory | shares compounds with IP6K1 inhibitor | recombinant IP6K1 kinase, ADP-Glo luminescence, 2 h | Potency, µM (top dose mostly 49 µM), inactives show top-dose activity change, negative = inhibition, hits mostly inhibitors | hit rate 13% among 1,200; note: potency is the fitted concentration of half-maximal effect; % is set by controls: 0 for no effect and ±100 for the full control effect; nearly all actives have a fitted effect of over 65% in size
An asterisk follows results filed as active; i = inactive; ? = inconclusive; . = no result given; ! = not confirmed by another sample; [ ] = another dose, or the depositor's remark. Unless noted, calls come from the whole dose curve; as a rule, active = well fitted curve in the direction sought with a large enough effect; inconclusive = small, poorly fitted or top-dose-only effect, or another doubt; inactive = no such curve, though single readings can be large; an effect the other way counts as inactive or inconclusive.

SMILES	IP6K1 inhibitor	KDM5B inh	SNCA viab count	SNCA expr inh	IP6K1 conf
COc1ccc(-c2ccc(C(=O)N3CCCCC3)cc2)nn1	-51.2*	.	.	.	?
Cc1ccnc(NC(=O)Cc2ccc(Cl)cc2Cl)c1	.	i	.	.	.
CCCCOC(=O)/C(C#N)=C/c1ccc(-c2ccc(Br)cc2)o1	-30.7*	i	8.7%	38.6%	9.4%
O=C(NCc1ccccc1)c1nc2c(o1)CCN(Cc1ccc(F)cc1F)CC2	2.3	?	-8.9%[87.6 µM]	11.5%[87.6 µM]	.
Cc1c(-c2ccccc2F)[nH]c2ccc(CNC(=O)CCC3=NNC(=O)CC3)cc12	-14.9	?	2.6%	25.2%	.
C=C1c2cccc(O)c2C(O)=C2C(=O)[C@]3(O)C(O)=C(C(N)=O)C(=O)[C@@H](N(C)C)[C@@H]3[C@@H](O)[C@H]12	-36.8*	.	-22.0%[23.9 µM]	-15.3%[25.6 µM]	-13.0%
Cc1ccccc1CNC(=O)c1cnc2sc(N3CCOCC3)nn2c1=O	-99.7*	?	-1.4%	-9.4%	-14.9%
O=C(CSc1nc2cc3ccccc3cc2[nH]1)Nc1cccc(C(F)(F)F)c1	-29.9*	i[11.5 µM]	-12.9%	59.9%	-14.9%
CN1CCN(C(=O)c2ccc(-c3ccc(N4CCCCC4)nc3)cc2)CC1	-3.8	?	-9.6%	21.0%	.
Cc1cccc(NC(=O)c2cc3n(n2)CC(c2ccc(Cl)cc2)OC3)c1 (stereo not drawn)	-4.0	?	6.0%	-20.1%	.
Cc1ccc(C(=O)NC2=NC(c3ccc(C)cc3)CC(=O)N2)cc1 (stereo not drawn)	-26.1*	i	-1.2%	-1.8%	-5.7%
O=C(NCC1CC1)c1ccc2nnc(Cc3ccco3)n2c1	-27.0*!	.	-10.5%[87.6 µM]	15.9%[87.6 µM]	?
O=C(Nc1cccnc1)c1ccnc(-c2nnc3ccc(Nc4ccccc4)nn23)c1	-56.4*	?	-15.4%[87.6 µM]	39.0%[87.6 µM]	?
CCOc1ccc(Cn2c(CNS(=O)(=O)c3ccc(CC)cc3)nc3cccnc32)cc1	-22.3	?	-7.1%	-3.5%	.
Cc1cccc(C(=O)n2nc(-c3cccnc3)nc2NCc2ccccc2)c1	-29.9*	i	1.0%	17.8%	?
C[S+](=O)([O-])N1CCC(Cn2ccc3c(N4CCOCC4)nc(-c4cncnc4)cc32)CC1	-15.1	?	-1.3%	-1.9%	.
CN1CC(=O)N(c2ccccc2F)Cc2c(NCCc3ccccc3)ncnc21	-1.9	?	-22.2%	-18.9%	.
O=C(OCC(=O)c1c[nH]c2ccccc12)c1ccc2ccccc2n1	.	i	.	.	.
COc1cc(-c2nc(-c3c(C)noc3C)cc3cc(CN(C)C)oc23)ccn1	-33.1*	35.5µM*	-15.4%[87.6 µM]	3.4%[87.6 µM]	?
O=C(Nc1ccc2oc(-c3cccnc3)nc2c1)c1ccccc1F	-29.5*	?	13.8%	55.1%	?
O=C(NCCc1ccccn1)c1ccnc(-c2nnc3ccc(Nc4ccccc4)nn23)c1	-36.9*	?	-5.4%[87.6 µM]	-11.0%[87.6 µM]	?
CC(C)(C)c1ccc(C(=O)N2CCN(C/C=C/c3ccccc3)CC2)cc1	.	i	.	.	.
O=C(Cn1cc(SCc2cccc(F)c2)c2ccccc21)N1CCCC1	-97.4*	i	-3.7%	104.1%	?
CCc1cc2c(=O)c(-c3cnn(-c4ccccc4)c3)c(C(F)(F)F)oc2cc1O	.	i	.	.	.
Cc1[nH]c2ccccc2c1C(=O)C(C)Sc1nnnn1C1CC1 (stereo not drawn)	.	i	.	.	.
SMILES	IP6K1 inhibitor	KDM5B inh	SNCA viab count	SNCA expr inh	IP6K1 conf
O=C(c1cccc(Cl)c1)N(Cc1cccc(F)c1)C1CCS(=O)(=O)C1 (stereo not drawn)	-36.6*	i	2.8%	7.3%	-13.8%
Cc1cc(O)c2ccccc2c1O	-27.9*	.	-8.5%[23.9 µM]	-5.8%[25.6 µM]	?
COc1ccc(CNC(=O)c2ccc3c(c2)NC(=O)CCS3)cc1	.	i	.	.	.
Cc1cccc(NC(=O)CSc2cn(CC(=O)N3CCCCCC3)c3ccccc23)c1	-41.4*	i	-21.2%	?	-4.1%
O=C(CSc1nc2c(cnn2-c2ccc(F)cc2)c(=O)[nH]1)Nc1ccc(Br)cc1	-28.0*	i	-2.2%	3.7%	-1.1%
COc1ccc(-c2ccc3nnc(CNC(=O)CCc4cccc(OC)c4)n3n2)cc1	8.1	?	-13.8%	11.8%	.
